Data taken from PMC11062922 (Nature Chemical Biology, 2023).
Where two headings read alike, the source gives them in different places.

Legend:
AAK1 = test system: AAK1; set-up: species or system human, MV4-11 + K-562 + COLO205 + SK-N-BE2 + OVCAR-8; settings: read-out: apparent Kd, compound concentrations: 100 nM and 1000 nM (sheet 'Samples'), n = 1
BMP2K = test system: BMP2K; set-up: species or system human, MV4-11 + K-562 + COLO205 + SK-N-BE2 + OVCAR-8; settings: read-out: apparent Kd, compound concentrations: 100 nM and 1000 nM (sheet 'Samples'), n = 1
CLK1 = test system: CLK1; set-up: species or system human, MV4-11 + K-562 + COLO205 + SK-N-BE2 + OVCAR-8; settings: read-out: apparent Kd, compound concentrations: 100 nM and 1000 nM (sheet 'Samples'), n = 1
CLK4 = test system: CLK4; set-up: species or system human, MV4-11 + K-562 + COLO205 + SK-N-BE2 + OVCAR-8; settings: read-out: apparent Kd, compound concentrations: 100 nM and 1000 nM (sheet 'Samples'), n = 1
CSNK2A1;CSNK2A3 = test system: CSNK2A1;CSNK2A3; set-up: species or system human, MV4-11 + K-562 + COLO205 + SK-N-BE2 + OVCAR-8; settings: read-out: apparent Kd, compound concentrations: 100 nM and 1000 nM (sheet 'Samples'), n = 1
CSNK2A2 = test system: CSNK2A2; set-up: species or system human, MV4-11 + K-562 + COLO205 + SK-N-BE2 + OVCAR-8; settings: read-out: apparent Kd, compound concentrations: 100 nM and 1000 nM (sheet 'Samples'), n = 1
DYRK1A = test system: DYRK1A; set-up: species or system human, MV4-11 + K-562 + COLO205 + SK-N-BE2 + OVCAR-8; settings: read-out: apparent Kd, compound concentrations: 100 nM and 1000 nM (sheet 'Samples'), n = 1
FLT3 = test system: FLT3; set-up: species or system human, MV4-11 + K-562 + COLO205 + SK-N-BE2 + OVCAR-8; settings: read-out: apparent Kd, compound concentrations: 100 nM and 1000 nM (sheet 'Samples'), n = 1
FLT4 = test system: FLT4; set-up: species or system human, MV4-11 + K-562 + COLO205 + SK-N-BE2 + OVCAR-8; settings: read-out: apparent Kd, compound concentrations: 100 nM and 1000 nM (sheet 'Samples'), n = 1
GAK = test system: GAK; set-up: species or system human, MV4-11 + K-562 + COLO205 + SK-N-BE2 + OVCAR-8; settings: read-out: apparent Kd, compound concentrations: 100 nM and 1000 nM (sheet 'Samples'), n = 1
GSK3A = test system: GSK3A; set-up: species or system human, MV4-11 + K-562 + COLO205 + SK-N-BE2 + OVCAR-8; settings: read-out: apparent Kd, compound concentrations: 100 nM and 1000 nM (sheet 'Samples'), n = 1
GSK3B = test system: GSK3B; set-up: species or system human, MV4-11 + K-562 + COLO205 + SK-N-BE2 + OVCAR-8; settings: read-out: apparent Kd, compound concentrations: 100 nM and 1000 nM (sheet 'Samples'), n = 1
MELK = test system: MELK; set-up: species or system human, MV4-11 + K-562 + COLO205 + SK-N-BE2 + OVCAR-8; settings: read-out: apparent Kd, compound concentrations: 100 nM and 1000 nM (sheet 'Samples'), n = 1
MYLK3 = test system: MYLK3; set-up: species or system human, MV4-11 + K-562 + COLO205 + SK-N-BE2 + OVCAR-8; settings: read-out: apparent Kd, compound concentrations: 100 nM and 1000 nM (sheet 'Samples'), n = 1
NUAK1 = test system: NUAK1; set-up: species or system human, MV4-11 + K-562 + COLO205 + SK-N-BE2 + OVCAR-8; settings: read-out: apparent Kd, compound concentrations: 100 nM and 1000 nM (sheet 'Samples'), n = 1
PAK4 = test system: PAK4; set-up: species or system human, MV4-11 + K-562 + COLO205 + SK-N-BE2 + OVCAR-8; settings: read-out: apparent Kd, compound concentrations: 100 nM and 1000 nM (sheet 'Samples'), n = 1
Q6ZSR9 = Q6ZSR9 (human, UniProt Q6ZSR9); set-up: species or system MV4-11 + K-562 + COLO205 + SK-N-BE2 + OVCAR-8; settings: read-out: apparent Kd, compound concentrations: 100 nM and 1000 nM (sheet 'Samples'), n = 1
Sequence of Q6ZSR9 (Q6ZSR9 whole entry, looked up): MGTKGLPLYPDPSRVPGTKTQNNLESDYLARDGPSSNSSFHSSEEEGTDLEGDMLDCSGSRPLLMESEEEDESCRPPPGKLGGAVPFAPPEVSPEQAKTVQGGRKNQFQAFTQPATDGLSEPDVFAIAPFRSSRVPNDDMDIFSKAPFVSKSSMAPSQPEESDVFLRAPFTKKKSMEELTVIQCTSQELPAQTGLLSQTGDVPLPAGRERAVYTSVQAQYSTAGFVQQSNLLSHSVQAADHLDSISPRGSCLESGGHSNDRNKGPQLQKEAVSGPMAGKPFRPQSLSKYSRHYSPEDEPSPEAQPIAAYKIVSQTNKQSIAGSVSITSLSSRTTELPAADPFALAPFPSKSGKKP

RET = test system: RET; set-up: species or system human, MV4-11 + K-562 + COLO205 + SK-N-BE2 + OVCAR-8; settings: read-out: apparent Kd, compound concentrations: 100 nM and 1000 nM (sheet 'Samples'), n = 1
CDKL5 = test system: CDKL5; set-up: species or system human, MV4-11 + K-562 + COLO205 + SK-N-BE2 + OVCAR-8; settings: read-out: apparent Kd; compound concentrations: 100 nM and 1000 nM (sheet 'Samples'), CATDS: 7.5103535509973398E-3; n = 1
PRKD2 = test system: PRKD2; set-up: species or system human, MV4-11 + K-562 + COLO205 + SK-N-BE2 + OVCAR-8; settings: read-out: apparent Kd; compound concentrations: 100 nM and 1000 nM (sheet 'Samples'), CATDS: 9.3127707603308692E-3; n = 1

## COc1cccc(NC(=O)NC2CCN(c3ccnc(Nc4cc(OC)c(OC)c(OC)c4)n3)C2)c1 (stereo not shown) [GSK1379763A]
AAK1; CATDS: 1
  potency estimated from few doses: 1.85 µM

## CSc1c(C2=C(c3cn(C)c4ccccc34)C(=O)NC2=O)c2ccccc2n1C [RO0317340-000]
AAK1; CATDS: 1
  potency estimated from few doses: 1.17 µM

## COc1ccc(Nc2ncc(C#N)c(Nc3ccccc3C(N)=O)n2)cc1N1CCN(C)CC1.Cl [GSK1558669A]
AAK1; CATDS: 1.0489274011292E-2
  potency estimated from few doses: 0.164 µM
BMP2K; CATDS: 9.7460630022759408E-3
  potency estimated from few doses: 0.204 µM
CLK1; CATDS: 1.6853937375741E-2
  potency estimated from few doses: 0.052 µM
CLK4; CATDS: 1.78351826711012E-2
  potency estimated from few doses: 0.0464 µM
CSNK2A1;CSNK2A3; CATDS: 3.32003717220812E-2
  potency estimated from few doses: 0.0157 µM
CSNK2A2; CATDS: 5.84237607609163E-2
  potency estimated from few doses: 0.00702 µM
DYRK1A; CATDS: 6.6106373934709103E-3
  potency estimated from few doses: 0.954 µM
FLT3; CATDS: 2.0604812795468701E-2
  potency estimated from few doses: 0.0351 µM
FLT4; CATDS: 6.1594984322683802E-2
  potency estimated from few doses: 0.00655 µM
GAK; CATDS: 7.1387437274862903E-3
  potency estimated from few doses: 0.65 µM
GSK3A; CATDS: 2.2002232250464899E-2
  potency estimated from few doses: 0.0311 µM
GSK3B; CATDS: 2.1185466534455601E-2
  potency estimated from few doses: 0.0333 µM
MELK; CATDS: 6.9590061702447499E-3
  potency estimated from few doses: 0.733 µM
MYLK3; CATDS: 2.6075418388892199E-2
  potency estimated from few doses: 0.0231 µM
NUAK1; CATDS: 1.9495800971078701E-2
  potency estimated from few doses: 0.039 µM
PAK4; CATDS: 1.03985583586522E-2
  potency estimated from few doses: 0.168 µM
Q6ZSR9; CATDS: 1.17172228407674E-2
  potency estimated from few doses: 0.121 µM
RET; CATDS: 1.6777420038619099E-2
  potency estimated from few doses: 0.0525 µM

## CN(c1ccc(NC(=O)Nc2cccc(Cl)c2)cc1)c1ccnc(N)n1.Cl [GW830707A]
AAK1; CATDS: 1.09630092870236E-2
  potency estimated from few doses: 1.15 µM
CLK1; CATDS: 2.1787512742807501E-2
  potency estimated from few doses: 0.042 µM
CLK4; CATDS: 1.6953828831644601E-2
  potency estimated from few doses: 0.0904 µM
CSNK2A1;CSNK2A3; CATDS: 1.0372533520716E-2
  potency estimated from few doses: 1.99 µM
CSNK2A2; CATDS: 1.04920498001006E-2
  potency estimated from few doses: 1.76 µM
GAK; CATDS: 2.5195285382478599E-2
  potency estimated from few doses: 0.0296 µM
GSK3A; CATDS: 2.1035735190854499E-2
  potency estimated from few doses: 0.0461 µM
GSK3B; CATDS: 1.8960420623414999E-2
  potency estimated from few doses: 0.0622 µM
MELK; CATDS: 1.02944782662895E-2
  potency estimated from few doses: 2.16 µM
NUAK1; CATDS: 1.06533204099584E-2
  potency estimated from few doses: 1.51 µM
PAK4; CATDS: 1.12669730748303E-2
  potency estimated from few doses: 0.911 µM
Q6ZSR9; CATDS: 1.11912324380908E-2
  potency estimated from few doses: 0.964 µM
RET; CATDS: 1.6938963358117499E-2
  potency estimated from few doses: 0.0907 µM

## Clc1cc(Cl)cc(Nc2ccnc(Nc3cc(Cl)cc(Cl)c3)n2)c1 [GSK175726A]
AAK1; CATDS: 1.17801193164304E-2
  potency estimated from few doses: 0.46 µM
BMP2K; CATDS: 9.0184479884945195E-3
  potency estimated from few doses: 1.24 µM
CLK1; CATDS: 2.2055974074076602E-2
  potency estimated from few doses: 0.111 µM
CLK4; CATDS: 1.3138431378969501E-2
  potency estimated from few doses: 0.338 µM
CSNK2A1;CSNK2A3; CATDS: 1.0484195430571001E-2
  potency estimated from few doses: 0.672 µM
CSNK2A2; CATDS: 1.04904160104555E-2
  potency estimated from few doses: 0.671 µM
FLT4; CATDS: 8.8646184270887406E-3
  potency estimated from few doses: 1.35 µM
GAK; CATDS: 2.44642148870544E-2
  potency estimated from few doses: 0.0921 µM
GSK3A; CATDS: 1.64548846246832E-2
  potency estimated from few doses: 0.197 µM
GSK3B; CATDS: 1.50283486353895E-2
  potency estimated from few doses: 0.242 µM
MELK; CATDS: 8.4068419636258301E-3
  potency estimated from few doses: 1.79 µM
NUAK1; CATDS: 1.3178024386402599E-2
  potency estimated from few doses: 0.335 µM
PAK4; CATDS: 1.1864346361446201E-2
  potency estimated from few doses: 0.45 µM
Q6ZSR9; CATDS: 1.1627061095110299E-2
  potency estimated from few doses: 0.479 µM
RET; CATDS: 1.2674098851270001E-2
  potency estimated from few doses: 0.373 µM

## CCOC(=O)N1CCC(n2cnc(-c3ccc(F)cc3)c2-c2ccnc(N)n2)CC1 [SB-219952]
AAK1; CATDS: 1.33097974797153E-2
  potency estimated from few doses: 0.454 µM
BMP2K; CATDS: 1.0000193686827899E-2
  potency estimated from few doses: 0.867 µM
CDKL5
  potency estimated from few doses: 2.17 µM
CLK1; CATDS: 1.18597213826205E-2
  potency estimated from few doses: 0.578 µM
CSNK2A1;CSNK2A3; CATDS: 1.2357704080210899E-2
  potency estimated from few doses: 0.529 µM
CSNK2A2; CATDS: 1.08103941261705E-2
  potency estimated from few doses: 0.715 µM
DYRK1A; CATDS: 7.51253046880054E-3
  potency estimated from few doses: 2.17 µM
FLT3; CATDS: 8.0965887805869007E-3
  potency estimated from few doses: 1.63 µM
FLT4; CATDS: 1.0948126782386601E-2
  potency estimated from few doses: 0.694 µM
GAK; CATDS: 1.8528073728162099E-2
  potency estimated from few doses: 0.245 µM
GSK3A; CATDS: 1.9129432777521899E-2
  potency estimated from few doses: 0.232 µM
GSK3B; CATDS: 1.5651651675632799E-2
  potency estimated from few doses: 0.331 µM
MELK; CATDS: 7.6939005676200604E-3
  potency estimated from few doses: 1.97 µM
MYLK3; CATDS: 7.2973663588222501E-3
  potency estimated from few doses: 2.47 µM
NUAK1; CATDS: 9.2511282375558092E-3
  potency estimated from few doses: 1.07 µM
PAK4; CATDS: 1.1415940389083201E-2
  potency estimated from few doses: 0.63 µM
PRKD2
  potency estimated from few doses: 1.05 µM
Q6ZSR9; CATDS: 1.30827275923428E-2
  potency estimated from few doses: 0.47 µM
RET; CATDS: 1.35684167881036E-2
  potency estimated from few doses: 0.436 µM
